Where two headings read alike, the source gives them in different places.

Design in all cases: species or system human, MV4-11 + K-562 + COLO205 + SK-N-BE2 + OVCAR-8
One test deals with CAMKK2. The conditions noted are these: read-out: apparent Kd, compound concentrations: 100 nM and 1000 nM (sheet 'Samples'), n = 1.
A further test has as its system MDN1. The conditions noted are these: read-out: apparent Kd, n = 1.
The next test has as its system RAB14. The conditions noted are these: read-out: apparent Kd, n = 1.
The next test concerns AGK. The conditions noted are these: read-out: apparent Kd, n = 1.
The test system of the next test is MAPK7. The conditions noted are these: read-out: apparent Kd, compound concentrations: 100 nM and 1000 nM (sheet 'Samples'), n = 1.
The next test concerns NEK3. The conditions noted are these: read-out: apparent Kd, compound concentrations: 100 nM and 1000 nM (sheet 'Samples'), n = 1.
Another test concerns PKN2. The following applies: read-out: apparent Kd, n = 1.
The test system of another test is AXL. The following applies: read-out: apparent Kd, n = 1.
The next test relates to RAB5C. The following applies: read-out: apparent Kd; compound concentrations:100 nM and 1000 nM (sheet 'Samples'); n = 1.
The next test relates to PRKCQ. The conditions noted are these: read-out: apparent Kd, compound concentrations: 100 nM and 1000 nM (sheet 'Samples'), n = 1.
The test system of another test is FGFR1. The following applies: read-out: apparent Kd, n = 1.
A further test relates to MAP3K4. The conditions noted are these: read-out: apparent Kd, n = 1.
The next test deals with PAK6. The conditions noted are these: read-out: apparent Kd, n = 1.
For another test, the system named is ADK. The conditions noted are these: read-out: apparent Kd, n = 1.
The test system of another test is CDK9. The conditions noted are these: read-out: apparent Kd; compound concentrations:100 nM and 1000 nM (sheet 'Samples'); n = 1.
A further test has as its system PLK1. The following applies: read-out: apparent Kd, n = 1.
Another test concerns PRKD1. The following applies: read-out: apparent Kd, n = 1.
The next test has as its system ACLY. The conditions noted are these: read-out: apparent Kd, compound concentrations: 100 nM and 1000 nM (sheet 'Samples'), n = 1.
Another test deals with TTK. The following applies: read-out: apparent Kd, compound concentrations: 100 nM and 1000 nM (sheet 'Samples'), n = 1.
A further test deals with CAMK2B. The following applies: read-out: apparent Kd, n = 1.
The mark [1] stands for this setting: compound concentrations:100 nM and 1000 nM (sheet 'Samples').

`COc1cccc(-n2ncc3c(N/N=C/c4ccc(C(=O)NCCN(C)C)cc4)ncnc32)c1.Cl` [GW784307A]: the potency estimated from few doses with CAMKK2 (CATDS: 2.5303732707076199E-2) is 2120 nM.

Take `COc1ccc(Nc2nccc(N3CCC(NC(=O)Nc4ccc5c(c4)OCO5)C3)n2)cc1` (centres unmarked) [GSK1379745A]: the potency estimated from few doses in the test with MDN1 (compound concentrations: 100 nM and 1000 nM (sheet 'Samples'), CATDS: 4.1972847016179399E-2) was 1360 nM; in the test with RAB14 (compound concentrations: 100 nM and 1000 nM (sheet 'Samples'), CATDS: 3.8007636055388601E-2), 1680 nM.

As for `Cl.Cl.Cl.c1ccc(Oc2ccc(Nc3ccnc4cc(-c5ccc(CN6CCNCC6)o5)ccc34)cc2)nc1.c1ccc(Oc2ccc(Nc3ccnc4cc(-c5ccc(CN6CCNCC6)o5)ccc34)cc2)nc1` [GW567142A], the potency estimated from few doses in the test with AGK (compound concentrations: 100 nM and 1000 nM (sheet 'Samples'), CATDS: 1.95822774177494E-2) is 1230 nM; in the test on MAPK7 (CATDS: 1.6423654132294602E-2) it was 2370 nM; in the test on NEK3 (CATDS: 1.7301178546407801E-2) it was 1910 nM; in the test on PKN2 (compound concentrations: 100 nM and 1000 nM (sheet 'Samples'), CATDS: 1.6443566928173701E-2) it was 2350 nM.

Turning to `CN1C(=O)c2ccccc2N(C)c2nc(Nc3cnn(C4CCNCC4)c3)ncc21` [XMD-17-51], in the test on MAPK7 (CATDS: 3.6148838376291702E-2), the potency estimated from few doses was 101 nM.

Regarding `CCn1cc(-c2ccnc3[nH]c(-c4cccc(CN(C)C)c4)cc23)c(-c2ccc(NC(=O)N(C)C)cc2)n1` [GSK1070916], the potency estimated from few doses in the test on AXL (setting [1]) was 891 nM; in the test on MDN1 (setting [1]), 2000 nM; in the test with RAB5C it was 1430 nM.

`Cn1cc(C2=C(c3cn(CCCO)c4ccccc34)C(=O)NC2=O)c2ccccc21` [RO0317377-000]: the potency estimated from few doses in the test with PRKCQ (CATDS: 9.7872401763747702E-2) is 2020 nM.

With `CCN(CC)CCOc1ccc(Nc2ncc3cc(-c4c(Cl)cccc4Cl)c(=O)n(C)c3n2)cc1` [SB-601273], the figures for the potency estimated from few doses with FGFR1 (setting [1]) and with MAP3K4 (setting [1]) were 388 nM and 640 nM, respectively.

Take `O=C1N=C(NCc2cccs2)SC1Cc1ccc2ncccc2c1` (centres unmarked) [RO4629078-000]: the potency estimated from few doses is 899 nM in the test on AXL (compound concentrations: 100 nM and 1000 nM (sheet 'Samples'), CATDS: 8.9637378169906395E-3); 586 nM in the test on CAMKK2 (CATDS: 1.0556199661625101E-2); 1400 nM with FGFR1 (compound concentrations: 100 nM and 1000 nM (sheet 'Samples'), CATDS: 7.8188916788292304E-3); 43.4 nM with PAK6 (compound concentrations: 100 nM and 1000 nM (sheet 'Samples'), CATDS: 5.6767334452466102E-2); 52.1 nM with PRKCQ (CATDS: 4.8799216922885302E-2).

For `Nc1nc(N)c2nc(-c3ccccc3)[nH]c2n1` [SKF-12778], in the test with RAB14 (setting [1]), the potency estimated from few doses is 1300 nM.

For the molecule `COc1cc2ncn(-c3cc(OCCCc4ccccc4)c(C(N)=O)s3)c2cc1OC` [GSK205189A], the potency estimated from few doses in the test with PAK6 (setting [1]) is 1960 nM.

On to `Fc1ccc(-c2c(-c3ccncc3)[nH]c3nccnc23)cc1` [RO1155697-000], for which the potency estimated from few doses in the test with AGK (setting [1]) is 1640 nM.

On to `COc1cc2ncn(-c3cc(OCc4cccs4)c(C(N)=O)s3)c2cc1OC` [GSK312948A], for which the values for the potency estimated from few doses in the test on ADK (setting [1]) and with RAB5C were 863 nM and 1450 nM, respectively.

In the case of `CNC(=O)c1ccccc1Nc1nc(Nc2cccc(CS(C)(=O)=O)c2)ncc1C.O=CO` [GSK1520489A], the potency estimated from few doses is 374 nM in the test with AXL (compound concentrations: 100 nM and 1000 nM (sheet 'Samples'), CATDS: 1.37984345324301E-2); 213 nM in the test with FGFR1 (compound concentrations: 100 nM and 1000 nM (sheet 'Samples'), CATDS: 1.6795329465602301E-2).

As for `CC(=O)c1c(-c2ccncc2)[nH]c(-c2ccncc2)c1C` [GW493036X], the potency estimated from few doses is 1760 nM in the test with ADK (setting [1]), 154 nM in the test with CDK9 and 1600 nM with RAB5C.

On to `N#Cc1cnc2cc(-c3cnc(CNCCN4CCOCC4)s3)ccc2c1Nc1ccc(Oc2ccccc2)cc1` [GW664114X], for which the potency estimated from few doses with MAP3K4 (compound concentrations: 100 nM and 1000 nM (sheet 'Samples'), CATDS: 5.1499823560292202E-2) is 914 nM.

Take `COc1cc2ncn(-c3cc(OCc4ccncc4)c(C(N)=O)s3)c2cc1OC` [GSK336313A]: the potency estimated from few doses in the test with PLK1 (setting [1]) was 686 nM.

As to `N#Cc1cccc(Nc2nccc(-c3cnn4ncccc34)n2)c1` [GW778894X], the potency estimated from few doses in the test with CDK9 is 3.72 nM.

`O=S(=O)(CCOCc1ccc(-c2ccc3ncnc(Nc4ccc(OCc5cccc(F)c5)c(Cl)c4)c3c2)o1)c1ccccc1` [GW615311X]: in the test on NEK3 (CATDS: 2.1900299581920201E-2), the potency estimated from few doses is 2460 nM.

On to `CC(C)c1nc(-c2ccc(F)c(NS(=O)(=O)c3c(F)cccc3F)c2)c(-c2ccnc(Nc3ccc(N4CCOCC4)nc3)n2)s1` [GSK1804250A], for which, in the test with PRKD1 (setting [1]), the potency estimated from few doses was 1140 nM.

Regarding `CN1CCN(Cc2ccc(NC(=O)Nc3ccc(N(C)c4ccnc(Nc5ccc(CS(C)(=O)=O)cc5)n4)cc3)cc2)CC1.Cl` [GW827654A], the potency estimated from few doses in the test with MAP3K4 (compound concentrations: 100 nM and 1000 nM (sheet 'Samples'), CATDS: 3.4818891633212903E-2) is 1770 nM.

Regarding `CC(=O)N1CCN(c2ccc(Nc3nccc(-c4sc(C(C)C)nc4-c4cccc(NS(=O)(=O)c5cccc(Cl)c5)c4)n3)cn2)CC1` [GSK1660437A], the potency estimated from few doses with ACLY (CATDS: 3.7699367281675798E-2) was 1770 nM.

For the molecule `Cl.Cn1c(=O)c(Cc2ccc(F)cc2F)cc2cnc(NC3CCOCC3)nc21` [RO3308757-001], the potency estimated from few doses in the test on PAK6 (setting [1]) was 1650 nM.

Turning to `COc1cc2ncn(-c3cc(OCc4sccc4Cl)c(C(N)=O)s3)c2cc1OC` [GSK448459A], the potency estimated from few doses in the test on PLK1 (setting [1]) was 81.2 nM.

Turning to `COc1ccc(-c2nn3ncccc3c2-c2ccnc(Nc3ccc4c(c3)OCCO4)n2)cc1` [GW827106X], in the test on TTK (CATDS: 4.8165403785390797E-2), the potency estimated from few doses was 1630 nM.

Consider `COc1cc(F)c(F)c(F)c1C(=O)c1cnc(NC2CCN(S(C)(=O)=O)CC2)nc1N` [RO4600703-000], for which, in the test with CDK9, the potency estimated from few doses is 349 nM.

Consider `Cn1cc(C2=C(c3cccc([N+](=O)[O-])c3)C(=O)NC2=O)c2ccccc21` [RO0317474-000], for which, in the test with CAMK2B (compound concentrations: 100 nM and 1000 nM (sheet 'Samples'), CATDS: 0.20512519327704001), the potency estimated from few doses is 717 nM.

Consider `COc1cc(N2CCN(C(C)C)CC2)ccc1Nc1nc(Nc2cccc(F)c2C(=O)O)c2cc[nH]c2n1` [GSK1819799A], for which the potency estimated from few doses is 2000 nM with ACLY (CATDS: 4.2702759645578299E-2) and 662 nM in the test with TTK (CATDS: 6.5910432506735395E-2).

Regarding `COc1ccc(Nc2nccc(N3CCC(NC(=O)Nc4cccc(OC)c4)C3)n2)cc1` (centres unmarked) [GSK1379742A], the potency estimated from few doses with ADK (compound concentrations: 100 nM and 1000 nM (sheet 'Samples'), CATDS: 0.15674492121070999) was 1070 nM.

Regarding `NC(=O)c1sc(-n2cnc3ccc(C(F)(F)F)cc32)cc1OCc1ccccc1Br` [GW853606X], the potency estimated from few doses in the test with PLK1 (compound concentrations: 100 nM and 1000 nM (sheet 'Samples'), CATDS: 0.32728933930944998) is 1020 nM.

For `COc1ccc(C2=C(c3cn(C)c4ccccc34)C(=O)NC2=O)cc1OC` [RO3206363-000], the potency estimated from few doses with PRKCQ (CATDS: 0.114661548989235) was 82.8 nM; with PRKD1 (compound concentrations: 100 nM and 1000 nM (sheet 'Samples'), CATDS: 5.5883212244700199E-2) it was 347 nM.

For the molecule `Cl.Oc1ccc2ncnc(Nc3ccc(OCc4ccccc4)cc3)c2c1` [GI262866A], the potency estimated from few doses in the test on CAMK2B (setting [1]) was 391 nM.

`COc1cccc(C2=C(c3cn(C)c4c(C)cccc34)C(=O)NC2=O)c1` [RO3301012-000]: the potency estimated from few doses in the test with CAMK2B (compound concentrations: 100 nM and 1000 nM (sheet 'Samples'), CATDS: 0.15582522082394101) was 642 nM.

Turning to `Fc1cccc(COc2ccc(Nc3ncncc3C#Cc3ccccc3)cc2Cl)c1` [GW651576X], the potency estimated from few doses in the test on TTK (CATDS: 4.4346947520248398E-2) was 2370 nM.

For `Nc1c(C(=O)c2ccccc2)cnn1-c1ccc(F)cc1` [RO1151246-000], in the test on PKN2 (setting [1]), the potency estimated from few doses is 1910 nM.

For `Cc1ccc(NC(=O)Nc2ccccc2)cc1-c1ccc(C(=O)Nc2ccncc2)cc1` [GSK1398471A], the potency estimated from few doses with PRKD1 (compound concentrations: 100 nM and 1000 nM (sheet 'Samples'), CATDS: 0.105821439316495) was 1680 nM.

With `O=C1NC(=O)C(c2cccc(Cl)c2)=C1Nc1ccc(O)c(Cl)c1` [SB-409514], in the test on ACLY (CATDS: 0.38429140901440101), the potency estimated from few doses is 1000 nM.

These data come from paper PMC11062922 (Nature Chemical Biology, 2023).
